From PubChem BioAssay come the findings set out here.

Molecules are shown by their SMILES. Active and inactive are the calls of the source.

Assay [1] is described as follows: small molecules captured by biotinylated probe aFSTL3 – biochemical, small-molecule microarray, fluorescence 635/667, stem cell growth factor project, primary screen (AID 1064).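 Note: measures binding of the biotinylated anti-FSTL3 antibody to printed compounds.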 Particulars: higher = more signal.
The nature of assay [2]: binders from COS7 lysate, DM2A8 probe, primary screen, torsin A project, cell lysate, small-molecule microarray, fluorescence 635/667 (AID 1065). Particulars: higher = more signal, COS7 lysate expressing mutant human TOR1A.
Assay [3] is described as follows: small molecules captured by biotinylated probe aFGF2 – biochemical, small-molecule microarray, fluorescence 635/667, stem cell growth factor project, primary screen (AID 1067).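 Note: measures binding of biotinylated aFGF2 protein to printed compounds on slides; z-score merges feature fluorescence and signal-to-noise across triplicate slides.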 Conditions: higher = more signal.
Assay [4] in a line: small molecules captured by biotinylated probe aFGF10 – biochemical, small-molecule microarray, fluorescence 635/667, stem cell growth factor project, primary screen (AID 1071).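 Note: score merges 667 nm spot intensity and signal to noise from triplicate slides.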 Particulars: higher = more signal.
In assay [5] the target is Neurogenic locus notch homolog protein 2 (Homo sapiens) (UniProt Q04721). Put plainly: small molecules binding Notch2 protein – biochemical, small-molecule microarray, 635 nm fluorescence, stem cell growth factors, primary screen (AID 1073). Particulars: higher = more signal.
Sequence of Neurogenic locus notch homolog protein 2 (Homo sapiens) (Q04721 whole entry, looked up, canonical isoform): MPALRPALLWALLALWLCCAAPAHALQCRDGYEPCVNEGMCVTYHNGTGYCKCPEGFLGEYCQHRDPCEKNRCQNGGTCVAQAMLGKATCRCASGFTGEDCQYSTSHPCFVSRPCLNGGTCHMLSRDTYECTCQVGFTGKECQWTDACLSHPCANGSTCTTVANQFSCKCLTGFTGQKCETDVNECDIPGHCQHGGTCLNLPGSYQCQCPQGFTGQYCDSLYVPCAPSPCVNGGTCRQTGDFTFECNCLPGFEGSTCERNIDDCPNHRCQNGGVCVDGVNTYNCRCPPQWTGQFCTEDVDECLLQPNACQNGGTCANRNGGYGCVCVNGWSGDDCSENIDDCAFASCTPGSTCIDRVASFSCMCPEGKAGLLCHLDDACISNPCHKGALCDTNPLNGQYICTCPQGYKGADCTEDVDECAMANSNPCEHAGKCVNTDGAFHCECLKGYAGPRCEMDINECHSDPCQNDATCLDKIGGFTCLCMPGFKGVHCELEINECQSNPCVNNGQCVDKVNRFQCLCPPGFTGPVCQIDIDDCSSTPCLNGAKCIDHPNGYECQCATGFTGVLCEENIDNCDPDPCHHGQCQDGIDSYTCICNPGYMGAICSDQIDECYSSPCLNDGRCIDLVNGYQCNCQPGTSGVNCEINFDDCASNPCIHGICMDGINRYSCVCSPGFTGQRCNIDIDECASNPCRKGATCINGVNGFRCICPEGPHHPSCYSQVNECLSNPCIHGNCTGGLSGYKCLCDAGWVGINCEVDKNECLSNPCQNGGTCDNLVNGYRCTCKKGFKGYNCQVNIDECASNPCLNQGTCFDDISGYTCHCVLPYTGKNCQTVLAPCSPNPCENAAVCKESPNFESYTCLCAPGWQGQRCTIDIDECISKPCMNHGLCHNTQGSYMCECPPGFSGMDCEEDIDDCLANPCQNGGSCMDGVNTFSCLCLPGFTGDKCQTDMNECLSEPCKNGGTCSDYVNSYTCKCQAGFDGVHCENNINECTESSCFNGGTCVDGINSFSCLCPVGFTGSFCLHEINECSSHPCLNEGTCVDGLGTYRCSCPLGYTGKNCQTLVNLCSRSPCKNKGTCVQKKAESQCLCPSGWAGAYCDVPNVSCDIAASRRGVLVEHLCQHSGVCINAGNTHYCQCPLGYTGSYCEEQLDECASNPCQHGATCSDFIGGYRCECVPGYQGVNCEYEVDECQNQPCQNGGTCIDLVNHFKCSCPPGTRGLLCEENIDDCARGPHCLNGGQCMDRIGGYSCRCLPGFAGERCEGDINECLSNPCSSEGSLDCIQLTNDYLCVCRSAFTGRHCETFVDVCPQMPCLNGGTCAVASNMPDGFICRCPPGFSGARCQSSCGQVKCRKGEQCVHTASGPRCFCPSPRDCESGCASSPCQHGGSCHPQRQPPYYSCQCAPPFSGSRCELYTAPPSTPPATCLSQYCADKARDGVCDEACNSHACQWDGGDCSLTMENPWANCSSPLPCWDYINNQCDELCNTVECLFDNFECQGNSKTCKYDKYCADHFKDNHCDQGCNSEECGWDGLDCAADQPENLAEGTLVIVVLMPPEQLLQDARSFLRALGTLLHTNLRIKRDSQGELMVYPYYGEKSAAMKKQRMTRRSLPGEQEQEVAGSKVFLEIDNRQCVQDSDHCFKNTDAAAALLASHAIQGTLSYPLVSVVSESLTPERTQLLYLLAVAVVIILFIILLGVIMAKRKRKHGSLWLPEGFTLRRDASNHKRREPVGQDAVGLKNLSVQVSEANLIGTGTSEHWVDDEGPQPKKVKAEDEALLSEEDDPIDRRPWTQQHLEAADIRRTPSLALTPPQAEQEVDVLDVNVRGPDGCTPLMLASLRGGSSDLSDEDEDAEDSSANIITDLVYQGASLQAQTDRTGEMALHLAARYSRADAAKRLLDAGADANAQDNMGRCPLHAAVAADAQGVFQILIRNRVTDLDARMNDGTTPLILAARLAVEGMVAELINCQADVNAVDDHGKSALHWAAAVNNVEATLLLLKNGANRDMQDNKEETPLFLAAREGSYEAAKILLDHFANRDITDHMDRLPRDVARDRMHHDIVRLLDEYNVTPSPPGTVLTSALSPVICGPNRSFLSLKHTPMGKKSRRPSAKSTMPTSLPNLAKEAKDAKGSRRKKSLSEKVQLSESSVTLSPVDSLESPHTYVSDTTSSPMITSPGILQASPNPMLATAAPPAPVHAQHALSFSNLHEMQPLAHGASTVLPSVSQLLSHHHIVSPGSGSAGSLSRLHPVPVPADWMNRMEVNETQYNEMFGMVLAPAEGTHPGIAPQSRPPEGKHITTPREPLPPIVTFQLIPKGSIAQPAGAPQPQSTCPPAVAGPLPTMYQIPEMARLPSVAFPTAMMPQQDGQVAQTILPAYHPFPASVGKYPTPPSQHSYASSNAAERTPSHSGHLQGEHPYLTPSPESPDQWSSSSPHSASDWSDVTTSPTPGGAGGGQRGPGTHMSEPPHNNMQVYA
Assay [6] deals with Pro-neuregulin-1, membrane-bound isoform (Homo sapiens) (UniProt Q02297). Put plainly: small molecules binding neuregulin-1 protein – biochemical, small-molecule microarray, fluorescence 635/667, psychiatric disease protein project, primary screen (AID 1075).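 Note: score combines 667 nm spot fluorescence with signal to noise.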 Particulars: NRG1 binding, 635 nm fluorescence, higher = more signal.
Sequence of Pro-neuregulin-1, membrane-bound isoform (Homo sapiens) (Q02297 whole entry, looked up, the tested form may be a part, canonical isoform): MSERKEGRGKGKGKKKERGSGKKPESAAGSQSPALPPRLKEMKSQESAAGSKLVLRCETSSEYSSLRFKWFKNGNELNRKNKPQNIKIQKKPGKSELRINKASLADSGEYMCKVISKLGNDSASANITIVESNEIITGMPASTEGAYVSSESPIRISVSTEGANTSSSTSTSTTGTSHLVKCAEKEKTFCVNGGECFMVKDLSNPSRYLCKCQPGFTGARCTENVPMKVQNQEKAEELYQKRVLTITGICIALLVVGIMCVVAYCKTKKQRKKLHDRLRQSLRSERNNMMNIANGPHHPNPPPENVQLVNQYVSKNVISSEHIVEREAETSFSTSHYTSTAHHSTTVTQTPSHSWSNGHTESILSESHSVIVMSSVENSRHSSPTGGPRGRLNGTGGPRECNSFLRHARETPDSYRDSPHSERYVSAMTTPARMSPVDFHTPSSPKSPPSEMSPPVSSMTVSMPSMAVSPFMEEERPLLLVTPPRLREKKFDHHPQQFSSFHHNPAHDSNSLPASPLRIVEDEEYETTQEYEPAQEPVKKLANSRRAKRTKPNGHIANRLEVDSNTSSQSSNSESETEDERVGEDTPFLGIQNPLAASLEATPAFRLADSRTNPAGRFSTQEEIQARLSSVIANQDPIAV
Assay [7] deals with Neuregulin-1 EGF-like domain. Nature of the assay: small molecules binding NRG1 EGF domain – biochemical, small-molecule microarray, 635 nm fluorescence, primary screen (AID 1081).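 Note: binding of the protein to compounds printed on small-molecule microarray slides.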 Conditions: higher = more signal.
Assay [8] can be described thus: FRG1 expression reporter modulators in myotubes – cell-based, C2C12 myotubes, firefly/Renilla luciferase, luminescence, FRG1 inhibition for FSHD, primary screen (AID 1084). Conditions: FRG1 promoter luciferase, higher = more signal, called active from +8 up or from −8 down.
A short description of assay [9]: small molecules captured by biotinylated probe aFST – biochemical, small-molecule microarray, fluorescence 635/667, stem cell growth factor project, primary screen (AID 1086).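 Note: score merges 667 nm fluorescence with signal-to-noise of each printed compound spot.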 Particulars: higher = more signal.
Assay [10] can be described thus: binders of probe aHhip on microarray, primary screen, stem cell growth factor project, biochemical, small-molecule microarray, fluorescence 635/667 (AID 1087).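 Note: score merges spot fluorescence at 667nm with spot signal to noise ratio.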 Particulars: higher = more signal.
The subject of assay [11] is PRMT1 (protein arginine N-methyltransferase 1). Nature of the assay: small molecules binding arginine methyltransferase PRMT1 – biochemical, small-molecule microarray, 635 nm fluorescence, primary screen (AID 1088).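 Note: binding of Prmt1 protein to compounds spotted on small-molecule microarray slides.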 Particulars: higher = more signal.
A short description of assay [12]: growth effects on S. cerevisiae YJM789 – YJM789 clinical isolate, OD600, 24 h, basal, primary screen (AID 1089).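 Note: growth of clinical yeast isolate S. cerevisiae YJM 789 seeded 1000 cells per well; test concentration not given here.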 Particulars: higher = more signal, called active from +8 up or from −8 down.
Assay [13] is described as follows: S. pombe growth modifiers, basal conditions – strain 972, OD600, 24 h, no modulator, primary screen (AID 1090).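 Note: basal condition with compound alone and no growth modifier present; test concentration not given here.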 Conditions: S. pombe 972 growth, higher = more signal, called active from +8 up or from −8 down.
A short description of assay [14]: budding yeast growth modifiers under rapamycin – strain BY4716, OD600, 96 h, primary screen (AID 1091). Note: test concentration not given here. Particulars: S. cerevisiae BY4716 + rapamycin, higher = more signal, called active from +8 up or from −8 down.
In assay [15] the target is Torsin-1A-interacting protein 2 (Homo sapiens) (UniProt Q8NFQ8). Nature of the assay: small molecules binding lysate-expressed LULL1 – cell lysate, human LULL1 lysate, 635/667 nm fluorescence, primary screen (AID 1092).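 Note: probe is lysate of COS7 cells overexpressing human LULL1; score merges per-feature 667 nm fluorescence with signal-to-noise.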 Particulars: small-molecule microarray, hLULL1 lysate binding, 635 nm fluorescence; higher = more signal.
Sequence of Torsin-1A-interacting protein 2 (Homo sapiens) (Q8NFQ8 whole entry, looked up): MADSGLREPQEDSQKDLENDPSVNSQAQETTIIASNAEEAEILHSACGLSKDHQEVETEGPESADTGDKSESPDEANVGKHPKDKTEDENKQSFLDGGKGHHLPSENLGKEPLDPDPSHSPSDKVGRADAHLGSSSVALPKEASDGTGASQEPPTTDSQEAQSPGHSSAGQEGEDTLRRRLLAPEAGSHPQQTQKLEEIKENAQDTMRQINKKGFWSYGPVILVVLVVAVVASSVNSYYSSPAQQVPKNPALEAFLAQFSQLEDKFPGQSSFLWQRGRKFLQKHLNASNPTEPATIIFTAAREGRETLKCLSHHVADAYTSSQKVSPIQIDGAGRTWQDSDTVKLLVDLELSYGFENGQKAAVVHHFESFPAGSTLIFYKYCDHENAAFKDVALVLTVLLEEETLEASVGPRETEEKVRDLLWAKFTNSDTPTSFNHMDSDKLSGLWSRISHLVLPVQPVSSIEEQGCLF
A short description of assay [16]: optical density change of DRC41 E. coli – strain DRC41, OD650, 24 h, E. coli filamentation project, primary screen (AID 1093).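 Note: MC1000 strain lacking acrAB efflux and sulA so SOS filamentation is blocked; test concentration not given here.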 Particulars: E. coli DRC41 growth, higher = more signal, called active from +8 up or from −8 down.
Assay [17] can be described thus: probe aLefty2 binding to arrayed compounds – biochemical, biotinylated probe, 635/667 nm fluorescence, primary screen (AID 1094).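 Note: score merges spot fluorescence near 667 nm with spot signal-to-noise ratio.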 Particulars: small-molecule microarray, higher = more signal.
Assay [18] relates to Noggin (protein binding on small-molecule microarray). Nature of the assay: small molecules binding Noggin protein – biochemical, 635/667 nm fluorescence, primary screen (AID 1095).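 Note: score merges 667 nm feature fluorescence with signal to noise over triplicate slides.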 Particulars: 635 nm fluorescence, higher = more signal.
Assay [19] deals with Neurogenic locus notch homolog protein 3 (Homo sapiens) (UniProt Q9UM47). Nature of the assay: small molecules binding NOTCH3 protein – biochemical, 635/667 nm fluorescence, primary screen (AID 1096). Particulars: small-molecule microarray, 635 nm fluorescence, higher = more signal.
A short description of assay [20]: probe aEGFR binding to arrayed compounds – biochemical, biotinylated probe, 635/667 nm fluorescence, primary screen (AID 1097).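 Note: probe is a biotinylated anti-EGFR antibody binding compounds printed on slides; score combines fluorescence near 667 nm and signal to noise of each spot.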 Particulars: small-molecule microarray, higher = more signal.

For the compound `CCOC(=O)[C@H](Cc1ccccc1)NC(=O)CCC1CC(OC(=O)NCc2cccc3ccccc23)CC2(CCCC(COC(=O)NCc3ccc4c(c3)OCO4)O2)O1` (stereo not given in full), the composite z-score in assay [1] was -0.341; in [2] it was -0.261; in assay [3], -0.0391; in assay [4] it was 0.694; in assay [5], 0.305; in assay [6], 0.188. The composite z-score was 1.07 in [7]; 0.0918 in assay [9]; -0.134 in assay [10]; -0.0058 in [11]; 1.8 in assay [15]; -0.139 in [17]. The composite z-score in [18] amounted to 0.453; in [19], 0.227; in [20], 0.104. For the same compound, the z-score in assay [8] was 1.4 (inactive); in assay [12], 0.549 (inactive); in [13], -0.02 (inactive); in assay [14], 0.743 (inactive); in [16] it was 0.951 (inactive).

On to `CC(C)=NO[C@@H](C)c1cn([C@H](CO)Cc2ccccc2)nn1`, for which the composite z-score in assay [1] is -0.0953; in [2], 0.463; in assay [3], 0.153; in assay [4], 0.423; in [5], 0.579; in assay [6] it was 0.763. Besides, the composite z-score in [7] is 0.442; in assay [9], 0.907; in assay [10], 0.132; in assay [11], 0.99; in assay [15], 1.03; in assay [17], -0.127. The values for the composite z-score in [18], in assay [19] and in assay [20] were 0.946, 0.331 and 0.255, respectively. Besides, the z-score in assay [8] was -0.88 (inactive); in [12], -1.93 (inactive); in [13], -2.29 (inactive); in [14] it was -0.735 (inactive); in assay [16] it was -0.409 (inactive).

For `CON=C[C@@H](OC)[C@H](C)C=CCC(=O)OC`, the composite z-score in assay [1] is -0.447; in assay [2], 0.0818; in assay [3], -0.191; in [4], 0.172; in assay [5] it was -0.0904; in [6], -0.513. Besides, the composite z-score in assay [7] was -0.499; in [9], 0.272; in [10], 0.0401; in assay [11] it was -0.608; in [15], -0.312; in assay [17], -0.0702. For the same compound, the composite z-score in assay [18] is 0.327; in [19], -0.151; in assay [20], -0.22. Moreover, the z-score in [8] is -0.0681 (inactive); in assay [12] it was -0.177 (inactive); in assay [13], -0.289 (inactive); in assay [14], -0.0697 (inactive); in assay [16], 0.0478 (inactive).

Take `O=C1[C@H]2[C@H]3[C@H](O)[C@H](O)CC(=NOC[C@@H](O)COCc4ccco4)[C@@H]3CC[C@H]2C(=O)N1c1cccc(Oc2ccccc2)c1`: the composite z-score is -0.424 in assay [1]; -0.78 in assay [2]; -0.172 in assay [3]; -0.177 in assay [4]; -1.08 in assay [5]; -0.628 in assay [6]. Moreover, the composite z-score in assay [7] was -0.554; in [9], -0.465; in assay [10] it was -0.179; in [11], -0.76; in assay [15], -0.75; in assay [17], 0.0474. In addition, the composite z-score in [18] is 0.0054; in [19], -0.487; in assay [20], -0.156. Also, the z-score in assay [8] was -0.0105 (inactive); in assay [12], 0.321 (inactive); in assay [13], -0.512 (inactive); in assay [14], -0.86 (inactive); in assay [16] it was 0.0129 (inactive).

For the compound `C[C@@H](c1ccccc1)N1C(=O)[C@H]2[C@H]3[C@H](O)[C@H](O)CC(=NNC(=O)OCc4ccccc4)[C@@H]3CC[C@H]2C1=O`, the composite z-score is -0.909 in [1]; 2.62 in assay [2]; -0.203 in assay [3]; -0.261 in assay [4]; -0.155 in assay [5]; -0.536 in [6]. For the same compound, the composite z-score in assay [7] is 1.22; in assay [9], 0.0473; in assay [10] it was 0.161; in assay [11] it was 1.57; in assay [15], 0.0265; in assay [17], -0.19. Also, the composite z-score in assay [18] is 1.89; in assay [19], -0.11; in assay [20] it was -0.508. The z-score in assay [8] was -0.491 (inactive); in assay [12], -0.291 (inactive); in assay [13], 0.452 (inactive); in [14], 5.24 (inactive); in assay [16], 0.482 (inactive).
